The text below walks through data of PubChem BioAssay (NCATS).

A short description of experiment [1]: NCATS anti-infectives library activity on HEK293 viability as a counter-qHTS vs the C. elegans viability qHTS (AID 1745854).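 Also: HEK293 cells exposed to compounds for 24 hr before the viability read.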 Also: potency is read from the fitted curve at half-maximal effect. The gist of the method: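 Cytotoxicity in human HEK293 cells is measured by ATP-dependent CellTiter-Glo luminescence following a 24 hr incubation with titrated library compounds at 37C. Top final concentration is 41.7 uM.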
In general terms: qHTS replaces the single test concentration by a dilution series.

Experiment [2] in a line: NCATS anti-infectives library activity on the primary C. elegans qHTS viability assay (AID 1745855; calls by dose curve; also: potency is read from the fitted curve at half-maximal effect). Put shortly: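 Viability is taken from GFP fluorescence of PE254-GFP-FLuc C. elegans imaged by laser cytometry over 7 days. Ten L1 worms per well grow at 21 °C on TOP10 E. coli capsules with titrated compound; levamisole marks toxicity.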
Experiment [3] concerns the target Metallo-beta-lactamase type 2 (Klebsiella pneumoniae) (UniProt C7C422). As to the kind of experiment: qHTS to identify inhibitors of the New Delhi Metallo-beta-lactamase (NDM): assay validation screen against the NCATS LOPAC Collection (AID 1794843).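 Also: nitrocefin turnover by NDM-1 measured as 485 nm absorbance at plateau; series mostly up to about 38 µM.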 Put shortly:
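NDM-1 at 2 nM final in 50 mM HEPES pH 7.0 with 1 uM ZnSO4 and 0.01% Tween20 was preincubated with library compounds in DMSO. Nitrocefin (50 uM stock) was then added, and absorbance at 485 nm was read at the kinetic plateau.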

The target of experiment [4] is Glutathione peroxidase 1 (Homo sapiens) (UniProt P07203). In words: Primary qHTS Assay for Inhibitors of Recombinant Selenoprotein Glutathione Peroxidase 1 (GPX1) (AID 1845191). Also: nearly all actives have a fitted effect of over 65% in size. Put shortly: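 10 nM GPX1 + cpd, 30 min RT; start w/ 1 mM GSH, 0.5 mM cumene hydroperoxide, 0.5 mM NADPH, 100 nM GR, 0.01% BSA; buffer 50 mM Tris-HCl pH 7.5, 2 mM EDTA, 150 mM NaCl; Fl 340/450, 0 & 15 min.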
Chain of Glutathione peroxidase 1 (Homo sapiens) (P07203 whole entry, looked up): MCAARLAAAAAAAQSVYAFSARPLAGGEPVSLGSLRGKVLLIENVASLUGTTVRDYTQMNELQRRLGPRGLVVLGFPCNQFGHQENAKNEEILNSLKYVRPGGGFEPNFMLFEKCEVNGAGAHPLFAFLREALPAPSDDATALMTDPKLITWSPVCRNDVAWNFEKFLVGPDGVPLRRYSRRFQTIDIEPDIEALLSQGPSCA

Experiment [5] deals with Phospholipid hydroperoxide glutathione peroxidase GPX4 (Homo sapiens) (UniProt P36969). In words: Primary qHTS Assay for Inhibitors of Recombinant Selenoprotein Glutathione Peroxidase 4 (GPX4) (AID 1845192). Also: nearly all actives have a fitted effect of over 65% in size. Put shortly: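 NADPH consumption, followed by fluorescence at 340/450 nm between 0 and 15 min, reports GPX4 activity via coupled glutathione reductase (100 nM). Enzyme 200 nM was pre-exposed to compound 30 min; 0.5 mM cumene hydroperoxide and 1 mM GSH served as substrates.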
Chain of Phospholipid hydroperoxide glutathione peroxidase GPX4 (Homo sapiens) (P36969 whole entry, looked up): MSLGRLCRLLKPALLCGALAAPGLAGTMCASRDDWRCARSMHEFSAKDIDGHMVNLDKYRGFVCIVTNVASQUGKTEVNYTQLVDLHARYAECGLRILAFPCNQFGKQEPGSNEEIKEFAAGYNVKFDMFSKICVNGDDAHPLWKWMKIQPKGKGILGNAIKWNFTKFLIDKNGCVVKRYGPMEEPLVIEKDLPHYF

Experiment [6] is described as follows: Quantitative High-Throughput drug screen in 47 multiple myeloma cell lines against the NCATS MIPE library collection: EJM_DSMZ cell viability assay (AID 1918926; also: nearly all actives have a fitted effect of over 30% in size; also: potency is read from the fitted curve at half-maximal effect). The gist of the method:
(§1)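 CellTiter-Glo luminescence (ATP) after 48 h compound exposure, 37C/5% CO2; 500 cells/well; MIPE 4.0 approved/investigational drugs pinned in; DMSO = 100%, media only = 0% viability.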

Experiment [7] is described as follows: Quantitative High-Throughput drug screen in 47 multiple myeloma cell lines against the NCATS MIPE library collection: ARP1_JJKsccF8 cell viability assay (AID 1918928; also: nearly all actives have a fitted effect of over 40% in size; also: potency is read from the fitted curve at half-maximal effect). The gist of the method: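 Myeloma cells, 500 per well, were exposed to MIPE 4.0 drugs by pin transfer for 48 h at 37 °C, 5% CO2. Viability was read as ATP luminescence with CellTiter-Glo, normalised to DMSO-only (100%) and medium-only (0%) wells.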

Experiment [8] can be described thus: Quantitative High-Throughput drug screen in 47 multiple myeloma cell lines against the NCATS MIPE library collection: AMO1_DSMZ cell viability assay (AID 1918927; also: nearly all actives have a fitted effect of over 30% in size; also: potency is read from the fitted curve at half-maximal effect). Put shortly:
as §1

Experiment [9] can be described thus: Quantitative High-Throughput drug screen in 47 multiple myeloma cell lines against the NCATS MIPE library collection: ARD_JJKsccE7 cell viability assay (AID 1918929; also: potency is read from the fitted curve at half-maximal effect). The gist of the method:
as §1

Experiment [10] is described as follows: Quantitative High-Throughput drug screen in 47 multiple myeloma cell lines against the NCATS MIPE library collection: FR4_PLB cell viability assay (AID 1918924; also: nearly all actives have a fitted effect of over 35% in size; also: potency is read from the fitted curve at half-maximal effect). The gist of the method: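 Primary qHTS used for cherry-picking: cells at 500/well, library compounds for 48 h (37C, 5% CO2), luminescent ATP assay.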
In experiment [11] the target is Luciferin 4-monooxygenase (Photinus pyralis) (UniProt P08659). As to the kind of experiment: Primary firefly luciferase (FLuc) qHTS assay for identification of artifact compounds. (AID 1845220). Also: series mostly up to about 54 µM; nearly all actives have a fitted effect of over 60% in size. The following applies: outcome: dose series up to 54.1 µM. The gist of the method:
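FLuc 10 nM; luciferin 10 uM; ATP 10 uM; Tris-acetate pH 7.6, Mg-acetate 10 mM; 15 min RT preincubation; 5 min reaction; luminescence.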

Experiment [12] can be described thus: Primary fluorescence-based thiol-reactive (MSTI) qHTS assay for identification of artifact compounds. (AID 1845221).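 Also: series mostly up to about 54 µM; thiol-reactive compounds lower the probe fluorescence signal; nearly all actives have a fitted effect of over 65% in size.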 Put shortly: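 Reactivity toward the thiol probe MSTI (4 uM) is scored by fluorescence at Ex/Em 525/598 nm after 1 h at room temperature. Acetyl-MSTI and MSTI define the activity scale.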
Experiment [13] concerns Nanoluciferase (engineered Oplophorus gracilirostris luciferase). In words: Primary Nanoluciferase (NLuc) qHTS assay for identification of artifact compounds. (AID 1845222).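 Also: NLuc secreted into diluted conditioned medium of S16 cells; series mostly up to about 54 µM.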 The gist of the method: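 NLuc from S16 cell medium (1:55) plus test compounds, 15 min, room temperature. Luminescence after Nano-Glo (1:100) addition, 5 min.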
Experiment [14] can be described thus: Quantitative High-Throughput drug screen in 47 multiple myeloma cell lines against the NCATS MIPE library collection: Delta47_JCRB cell viability assay (AID 1918925; also: potency is read from the fitted curve at half-maximal effect; nearly all actives have a fitted effect of over 45% in size). The gist of the method:
as §1

The nature of experiment [15]: Primary redox qHTS assay for identification of artifact compounds. (AID 1845223). The gist of the method:
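Amplex Red (25 uM) and HRP (250 mU/mL) in HBSS, with compounds for 15 min, then 250 uM DTT for 30 min, room temperature, dark. Fluorescence 525/598 nm read; normalized to DMSO and 10 uM DA3003; Hill fit.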

Inconclusive results are not listed. The source made the active and inactive calls. Unless noted, calls follow the shape of the dose curve; as a rule, active = well fitted curve in the direction sought with a large enough effect; inconclusive = small, poorly fitted or top-dose-only effect, or another doubt; inactive = no such curve, though single readings can be large; an effect the other way counts as inactive or inconclusive.

Chain of Metallo-beta-lactamase type 2 (Klebsiella pneumoniae) (C7C422 whole entry, looked up): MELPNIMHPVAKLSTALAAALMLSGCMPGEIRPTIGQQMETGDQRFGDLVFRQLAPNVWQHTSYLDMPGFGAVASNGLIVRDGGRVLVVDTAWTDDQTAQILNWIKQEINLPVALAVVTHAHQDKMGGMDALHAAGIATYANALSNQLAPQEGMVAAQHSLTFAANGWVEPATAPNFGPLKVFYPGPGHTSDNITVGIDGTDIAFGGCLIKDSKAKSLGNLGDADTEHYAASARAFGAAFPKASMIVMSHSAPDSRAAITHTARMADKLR

As to `O=c1[nH]cc(F)c(=O)[nH]1`, the Potency entry in experiment [1], in experiment [4], in experiment [5] and in [6] was “inactive” in each case. The results for the Potency in experiment [2] and in experiment [7] were 6.48 µM (active) and 1.87 µM (active), respectively. In addition, the molecule was classed as inactive in experiment [3].

As to `CN(C)C(=O)C(CCN1CCC(O)(c2ccc(Cl)cc2)CC1)(c1ccccc1)c1ccccc1`, the Potency entry in experiment [2], in [4], in [5], in [8] and in [9] was “inactive” throughout. Besides, the outcome in experiment [3] was inactive.

As to `CC(C)(C)C(=O)Oc1ccc(S(=O)(=O)Nc2ccccc2C(=O)NCC(=O)O)cc1`, the Potency result in [1], in experiment [4], in [5], in experiment [10], in [8] and in experiment [7] was “inactive” throughout. Moreover, the Potency result in experiment [9] is “inactive”. The result in [3] was inactive.

For the molecule `NC(=O)NO`, the Potency result in experiment [1], in [4] and in experiment [5] was “inactive” each time. The molecule was called inactive in experiment [3]. The Potency in experiment [6] is 0.526 µM (active); in experiment [8], 4.69 µM (active); in experiment [7] it was 2.96 µM (active); in experiment [9] it was 0.235 µM (active).

With `CC1(C)O[C@H]2CC(=O)OC[C@]23[C@H]2CC[C@@]4(C)[C@H](c5ccoc5)OC(=O)[C@H]5O[C@]54[C@]2(C)C(=O)C[C@@H]13`, the Potency entry in [1], in experiment [4], in experiment [5], in [10], in [6] and in experiment [8] was “inactive” throughout. Further, the Potency result in [7] and in [9] was “inactive” in each case. The outcome in experiment [11], in [12] and in [13] was inactive.

For the molecule `O=C1c2c(O)ccc(O)c2C(=O)c2c(NCCNCCO)ccc(NCCNCCO)c21`, the Potency in [1] was 12.6 µM (active); in experiment [10], 1.66 µM (active); in [6] it was 0.833 µM (active); in [8] it was 0.935 µM (active); in [7], 0.469 µM (active); in experiment [9], 20.9 µM (active). Also, in [3], the molecule was classed as inactive. The Potency entry in experiment [4] and in experiment [5] was “inactive” throughout.

As for `COc1ccc(C2CNC(=O)C2)cc1OC1CCCC1` (stereo not drawn), the Potency result in [1], in experiment [4], in experiment [5], in experiment [6], in experiment [8] and in experiment [7] was “inactive” each time. For the same molecule, the Potency result in experiment [9] was “inactive”. The result in experiment [3] was inactive.

On to `OCCN1CCN(CCCN2c3ccccc3Sc3ccc(C(F)(F)F)cc32)CC1`, for which the Potency entry in experiment [2], in experiment [4] and in [5] was “inactive” throughout. The outcome in [3] was inactive. Besides, the Potency in [14], in experiment [8] and in experiment [7] was 18.7 µM (active) in each case.

Take `CNCCCC12CCC(c3ccccc31)c1ccccc12`: the result in experiment [3], in experiment [11], in experiment [12], in experiment [13] and in experiment [15] was inactive. For the same molecule, the Potency result in experiment [4] and in experiment [5] was “inactive” in each case. The figures for the Potency in experiment [8] and in experiment [7] were 23.5 µM (active) and 20.9 µM (active), respectively.

Turning to `CC(=O)OCC(CCn1cnc2cnc(N)nc21)COC(C)=O`, the Potency entry in [1], in [2], in experiment [4], in experiment [5], in [10] and in experiment [6] was “inactive” each time. In addition, the Potency result in experiment [8], in experiment [7] and in [9] was “inactive” throughout. Moreover, the molecule was called inactive in experiment [3].
